# Experimental data from PubChem BioAssay (NCATS).
# Results filed as inconclusive are left out. Entries that show only a call come without a potency. Values without a mark were called inactive. Active and inactive are the calls of the source. Calls come from the whole dose curve; as a rule, active = well fitted curve in the direction sought with a large enough effect; inconclusive = small, poorly fitted or top-dose-only effect, or another doubt; inactive = no such curve, though single readings can be large; an effect the other way counts as inactive or inconclusive.
# What was measured:
# [1] = BET inhibitor-based combinations targeting novel dependencies in MECOM-rearranged (r) AML: UCSD-AML1 cell line (AID 2202235); note: nearly all actives have a fitted effect of over 40% in size
# Procedure, shortened: (§1)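 Cells at 500/well were exposed for 48 hr to MIPE v5.0 drugs as 11-point dose curves. Viability was read by CellTiter-Glo luminescence and normalized to DMSO and empty-well controls. Activity was expressed as AUC and per-cell-line Z-AUC.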
# [2] = BET inhibitor-based combinations targeting novel dependencies in MECOM-rearranged (r) AML: AML-191 cell line (AID 2202236; note: nearly all actives have a fitted effect of over 35% in size)
# Procedure, shortened: (§2)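 AML cell lines seeded at 500 cells/well, treated with 11-point dose curves for 48 h. Viability by CellTiter-Glo luminescence, normalised to DMSO and empty wells; activity expressed as AUC and per-cell-line Z-transformed AUC.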
# [3] = BET inhibitor-based combinations targeting novel dependencies in MECOM-rearranged (r) AML: AML-194 cell line (AID 2202237; note: nearly all actives have a fitted effect of over 40% in size)
# Procedure, shortened: as §2
# [4] = BET inhibitor-based combinations targeting novel dependencies in MECOM-rearranged (r) AML: SET-2 cell line (AID 2202231); settings: SET-2 AML cells viability, CellTiter-Glo luminescence, 48 h; viability: stronger effect = lower value, concentration not given here; note: nearly all actives have a fitted effect of over 35% in size
# Procedure, shortened: as §2
# [5] = BET inhibitor-based combinations targeting novel dependencies in MECOM-rearranged (r) AML: HNT-34 cell line (AID 2202234); note: nearly all actives have a fitted effect of over 35% in size
# Procedure, shortened: as §1
# [6] = BET inhibitor-based combinations targeting novel dependencies in MECOM-rearranged (r) AML: OCI-AML3 cell line (AID 2202232); settings: Potency: OCI-AML3 viability; note: nearly all actives have a fitted effect of over 35% in size
# Procedure, shortened: as §2
# [7] = BET inhibitor-based combinations targeting novel dependencies in MECOM-rearranged (r) AML: MV-4-11 cell line (AID 2202233); note: nearly all actives have a fitted effect of over 45% in size
# Procedure, shortened: as §1
# Potency is the fitted concentration of half-maximal effect.
compound,measurement,setting,value
CO/C1=C/C(C)=C\[C@@H](C)[C@@H](O)[C@@H](C)C/C(C)=C\C=C/[C@H](OC)[C@@H]([C@@H](C)[C@@H](O)[C@H](C)[C@@]2(O)C[C@@H](O)[C@H](C)[C@@H](C(C)C)O2)OC1=O,Potency,[1],inactive
O=C(O)C1=CCCN(CCOC(c2ccc(C(F)(F)F)cc2)c2ccc(C(F)(F)F)cc2)C1,Potency,[2],inactive
same,Potency,[3],inactive
CC(C)(NC(=O)O[C@@H]1CN2CCC1CC2)c1csc(-c2ccc(F)cc2)n1,viability,[4],91.1%
same,Potency,[5],14.8 µM (active)
same,Potency,[1],inactive
same,Potency,[3],inactive
COc1cc(C)[nH]c(=O)c1CNC(=O)c1c(C)n([C@H](C)C2CCN(CC(F)(F)F)CC2)c2ccccc12,Potency,[6],14.8 µM (active)
same,Potency,[7],inactive
same,Potency,[5],inactive
same,Potency,[1],inactive
same,Potency,[2],inactive
same,Potency,[3],inactive
N#CC(O[C@@H]1O[C@H](CO[C@@H]2O[C@H](CO)[C@@H](O)[C@H](O)[C@H]2O)[C@@H](O)[C@H](O)[C@H]1O)c1ccccc1 (some centres undefined),Potency,[6],inactive
same,Potency,[5],inactive
same,Potency,[2],inactive
same,Potency,[3],inactive
C#CCN(C)[C@H](C)Cc1ccccc1,Potency,[6],inactive
same,Potency,[7],inactive
same,Potency,[5],inactive
same,Potency,[2],inactive
C/C(=C\c1csc(C)n1)[C@@H]1C[C@@H]2O[C@]2(C)CCC[C@H](C)[C@H](O)[C@@H](C)C(=O)C(C)(C)[C@@H](O)CC(=O)O1,Potency,[4],0.0186 µM (active)
same,Potency,[6],0.0059 µM (active)
same,Potency,[1],0.0059 µM (active)
same,Potency,[3],0.0118 µM (active)
COc1cc(C(=O)N2CC[C@@H](O)[C@@H](N)C2)cc2nc(-c3cc4ccccc4n3CC3CC3)n(C)c12,viability,[4],103%
same,Potency,[1],inactive
same,Potency,[2],inactive
same,Potency,[3],inactive
COc1cc2cc(c1Cl)N(C)C(=O)C[C@H](OC(=O)C(C)C)[C@]1(C)O[C@@H]1[C@H](C)[C@@H]1C[C@@](O)(NC(=O)O1)[C@H](OC)/C=C/C=C(\C)C2,Potency,[5],inactive
same,Potency,[2],inactive
same,Potency,[3],inactive
Cn1c(/C=C/CO)c(CO)c2c1C(=O)C=C(N1CC1)C2=O,Potency,[5],inactive
same,Potency,[3],inactive
CC(=O)O[C@@]12CO[C@@H]1C[C@H](O)[C@@]1(C)C(=O)[C@H](O)C3=C(C)[C@@H](O)C[C@@](O)([C@@H](OC(=O)c4ccccc4)[C@H]21)C3(C)C,viability,[4],103%
same,Potency,[7],23.5 µM (active)
same,Potency,[3],23.5 µM (active)
Cc1[nH]ncc1-c1cc2nc([C@@H]3CC4CCN3CC4)[nH]c(=O)c2s1,Potency,[6],9.34 µM (active)
same,Potency,[7],3.32 µM (active)
same,Potency,[5],9.34 µM (active)
same,Potency,[1],9.34 µM (active)
same,Potency,[2],8.33 µM (active)
O=P1(NCCCl)OCCCN1CCCl (centres undefined),viability,[4],115%
same,Potency,[5],inactive
same,Potency,[3],inactive
O=C(NCCCNc1nc(Nc2ccc(N3CCOCC3)cc2)ncc1C1CC1)C1CCC1,Potency,[6],14.8 µM (active)
same,Potency,[7],0.372 µM (active)
same,Potency,[5],13.2 µM (active)
same,Potency,[1],9.34 µM (active)
C=C(C)[C@@H]1CCC(C)=C[C@H]1c1c(O)cc(CCCCC)cc1O,Potency,[6],20.9 µM (active)
same,Potency,[7],18.6 µM (active)
CN(C)NC(=O)CCC(=O)O,Potency,[6],inactive
same,Potency,[2],inactive
same,Potency,[3],inactive
CC(C)[C@H]1C(=O)N[C@H](CO)Cc2c[nH]c3cccc(c23)N1C,Potency,[7],1.15 µM (active)
same,Potency,[5],0.0512 µM (active)
CC(C)CC(N(C)C)C1(c2ccc(Cl)cc2)CCC1 (centres undefined),viability,[4],99.9%
same,Potency,[5],inactive
same,Potency,[1],inactive
same,Potency,[3],inactive
COC12C(COC(N)=O)C3=C(C(=O)C(C)=C(N)C3=O)N1CC1C2N1C (centres undefined),Potency,[5],inactive
same,Potency,[2],inactive
same,Potency,[3],inactive
O=C(Nc1ccncc1)C(=O)c1cn(Cc2ccc(Cl)cc2)c2ccccc12,Potency,[6],0.417 µM (active)
same,Potency,[7],0.296 µM (active)
same,Potency,[1],0.332 µM (active)
same,Potency,[2],0.263 µM (active)
CN(C)[C@@H]1C(=O)C(C(N)=O)=C(O)[C@@]2(O)C(=O)C3=C(O)c4c(O)cccc4[C@@](C)(O)[C@H]3[C@H](O)[C@@H]12,Potency,[6],inactive
same,Potency,[3],inactive
O=C(O)CNC(=O)C1C(=O)N(C2CCCCC2)C(=O)N(C2CCCCC2)C1=O,Potency,[7],inactive
same,Potency,[5],inactive
same,Potency,[2],inactive
same,Potency,[3],inactive
Cn1c(COP(=O)(NCCBr)NCCBr)cnc1[N+](=O)[O-],viability,[4],123%
same,Potency,[5],inactive
same,Potency,[1],inactive
same,Potency,[3],inactive
C[C@@H]1CC[C@H]2[C@@H](C)C(=O)O[C@@H]3O[C@@]4(C)CC[C@@H]1[C@]32OO4,viability,[4],93.5%
same,Potency,[5],14.8 µM (active)
same,Potency,[2],5.25 µM (active)
same,Potency,[3],inactive
C/C(O)=C(\C#N)C(=O)Nc1cc(Br)ccc1Br,Potency,[5],inactive
same,Potency,[1],inactive
same,Potency,[2],inactive
same,Potency,[3],inactive
C[C@]12COC(=O)C[C@@H]1CC[C@@H]1[C@@H]2CC[C@@]2(C)[C@H]1CC[C@]2(C)O,Potency,[5],inactive
same,Potency,[1],inactive
same,Potency,[2],inactive
same,Potency,[3],inactive
